# Source: PubChem BioAssay
# Unmarked numbers belong to inactive results. How the calls were made is not given here.
# Target: Pantothenate synthetase (Mycobacterium tuberculosis (strain ATCC 25618 / H37Rv)) (UniProt P9WIL5)
# Assay: Coupled enzyme confirmation of inhibitors against recombinant Mtb PanC (AID 375);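 further: 0% = full reaction with vehicle and 100% = no enzyme background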
# Details: coupled enzyme assay; at 10 µM, stronger effect = higher value
# Sequence of Pantothenate synthetase (Mycobacterium tuberculosis (strain ATCC 25618 / H37Rv)) (P9WIL5 whole entry, looked up): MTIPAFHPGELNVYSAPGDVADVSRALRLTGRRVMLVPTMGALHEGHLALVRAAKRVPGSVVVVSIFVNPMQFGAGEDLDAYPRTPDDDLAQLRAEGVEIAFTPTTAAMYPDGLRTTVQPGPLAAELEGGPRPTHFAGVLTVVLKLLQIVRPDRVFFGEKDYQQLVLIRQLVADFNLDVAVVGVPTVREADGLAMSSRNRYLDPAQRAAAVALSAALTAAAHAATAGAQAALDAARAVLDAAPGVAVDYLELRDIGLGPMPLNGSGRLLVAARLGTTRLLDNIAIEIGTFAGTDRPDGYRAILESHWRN
row,SMILES,inhibition [%]
1,O=C(CCn1cccc1)N1CCc2ccccc21,0
2,Cc1ccc(Cn2nnnc2CN2CCC(O)(c3ccccc3F)CC2)cc1,0
3,O=C(Nc1ccc(F)cc1)c1cccc2c1C(=O)N(Cc1ccccn1)C2,0
4,CCc1ccccc1OCCCCN1CCCC1,0
5,O=C(Nc1ccc(N2CCOCC2)cc1)Nc1ccc2nc(-c3ccco3)c(-c3ccco3)nc2c1,4
6,Cc1cccc(-n2ncc3c(N)ncnc32)c1,3
7,Nc1cc(-c2ccc(Br)cc2)nn1S(=O)(=O)c1ccccc1,2
8,C=CCNC(=O)CSc1nc2sc(C)c(C)c2c(=O)[nH]1,0
9,CC(C)[C@H](NC(=O)OC(C)(C)C)c1nnc(SCc2cccc(F)c2)o1,1
10,O=C(c1cc2n(n1)C(C(F)(F)F)CC(c1ccc(Cl)cc1)N2)N1CCCC1 (centres undefined),5
11,N#Cc1c(N)oc(-c2cccs2)c1-c1cccs1,1
12,N#Cc1ccc(CSc2nnc(-c3ccccn3)n2-c2ccccc2)cc1,0
13,c1ccc(CSc2nnc(-c3cccs3)n2Cc2ccco2)cc1,0
14,Cc1cc2ncn(N)c2cc1C,9
15,COc1ccccc1C1C(C(C)=O)=C(O)C(=O)N1CCc1ccccc1 (centres undefined),8
16,Cc1nnc(SCC(=O)N(C(C)C)C(C)C)nc1C,7
17,COc1ccccc1N1CCN(CC(O)c2ccc3cc[nH]c3c2)CC1 (centres undefined),5
18,O=C(c1ccc(Br)o1)N1CCN(c2ccc3nnc(-c4ccccc4)n3n2)CC1,1
19,CC(=O)O[C@H]1C[C@@H]2CC[C@@H]3[C@H](CC[C@@]4(C)[C@H]3C[C@H]([N+]3(C)CCCCC3)[C@@H]4OC(C)=O)[C@@]2(C)C[C@@H]1[N+]1(C)CCCCC1,0
20,COc1ccc2c(=O)c3c(=O)n(Cc4ccco4)c(C(C)C)nc3oc2c1,0
21,O=S(=O)(NCC(O)COCc1ccco1)c1cccs1 (centres undefined),2
22,CCOC(=O)c1ccc(N2C(=O)CC(N3CCN(C/C=C/c4ccccc4)CC3)C2=O)cc1 (centres undefined),2

row,SMILES,inhibition [%]
1,COc1ccc(OC)c(Nc2nc(-c3cccs3)cs2)c1,0
2,CCOc1ccc(-c2nnn(CCC(=O)O)n2)cc1OC,0
3,COc1cccc(-c2cc(C(=O)NCc3ccc(Cl)cc3)no2)c1,0
4,C=C1[C@@H](C)C2[C@H](Cc3ccccc3)NC(=O)[C@]23OC(=O)CC[C@H](O)CCC[C@H](C)C/C=C/[C@H]3[C@@H]1O (some centres undefined),0
5,Cc1ccc(C)c2[nH]c(=O)c(CCNC(=O)c3ccc(S(=O)(=O)N(C)C)cc3)cc12,0
6,CC(C)n1c(=NC(=O)c2ccco2)c(C#N)cc2c(=O)n3ccccc3cc21,0
7,COC(=O)C(C)C1Sc2ccccc2NC1=O (centres undefined),11
8,Cc1nc2ccccc2c2oc(C(=O)NCCN3CCCCC3C)cc12 (centres undefined),0
9,O=C(CNCCC1=CCCCC1)Nc1ccccc1N1CCCCC1,0
10,O=C(Cn1cnc2c(cnn2-c2ccc(F)cc2)c1=O)N1CCN(c2ccccc2)CC1,0
11,CCOc1ccc2nc(NC(=O)CSc3nc4ccccc4c(=O)n3Cc3ccco3)sc2c1,0
12,CSCCC(NC(=O)c1occc1C)C(=O)O (centres undefined),0
13,Cc1cc(Cl)c(S(=O)(=O)NC2CCCCC2)cc1OCC(=O)Nc1nncs1,3
14,Cc1ccccc1CSCC(=O)c1c(N)n(C)c(=O)n(C)c1=O,2
15,CN(CC(=O)N1CCN(C2CCCCC2)CC1)S(=O)(=O)c1cccc2nsnc12,8
16,Cc1cc(C)cc(N2C(=O)CC(N3CCOCC3)C2=O)c1 (centres undefined),0
17,Cc1ccc(-c2csc3nnc(SCC(=O)NCc4ccco4)n23)cc1,2
18,Cc1cc(NS(=O)(=O)c2ccc(NC(=O)C(C)N3C(=O)c4ccccc4C3=O)cc2)nc(C)n1 (centres undefined),1
19,Cc1nc2ccc(NC(=O)N3CCC(c4ccccc4)C3)cc2nc1C (centres undefined),0
20,Cc1ccc(-c2noc(CCC(=O)N3CCN(c4cccc(C(F)(F)F)c4)CC3)n2)cc1,0
21,Cc1ccc(/C(O)=C2\C(=O)C(=O)N(CCCN(C)C)C2c2ccccn2)cc1 (centres undefined),1
22,Cn1c(SCc2ccc3c(c2)OCO3)nnc1-c1ccccc1,0
